# Experimental data taken from the supplement of paper PMC4022240.
# ± gives the standard deviation.
# T1: HaloTag-ATRX ADD domain (163-292)
# T1 chain: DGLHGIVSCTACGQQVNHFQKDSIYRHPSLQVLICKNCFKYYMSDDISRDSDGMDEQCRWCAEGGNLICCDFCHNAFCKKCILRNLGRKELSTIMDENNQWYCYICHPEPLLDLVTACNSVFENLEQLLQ
# How the values were obtained:
# Experiment in all cases: peptide microarray binding signal (635 nm), min-max normalized on array (fraction of array maximum); higher = stronger binding
# Conditions in all cases: peptide region: H3 11-23
# [1] = target: T1, HaloTag-ATRX ADD domain (163-292)
# In short: (§1)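 Binding signal is the mean intensity of triplicate spots, min-max scaled within each library. Histone 13-mer peptide–cellulose conjugates were spotted in triplicate on nitrocellulose with a Cy3 tracer and blocked overnight at 4°C. Probing lasted 1 h at 4°C, either with biotin-labelled HaloTag reader fusions (10 nM to 1 μM) and streptavidin-Alexa Fluor 647 or with rabbit histone antibodies (1:10,000 to 1:2,000) and anti-rabbit Alexa 647. An Axon GenePix 4000B read signal at 635 nm and misprints at 532 nm.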
# [2] = target: HaloTag-ING2 PHD (mouse Ing2 200-280)
# In short: as §1
# [3] = target: anti-H3K4me3 antibody ab8580
# In short: as §1
# [4] = target: anti-H3K9me3 antibody ab8898
# In short: as §1
# [5] = peptide modifications: H3K14me1 H3K18ac, binder concentration: 1:2,000 dilution
# [6] = peptide modifications: H3K14me1 H3K18ac, binder concentration: 1:10,000 dilution
# [7] = peptide modifications: H3K14me1 H3K18me3, binder concentration: 1:2,000 dilution
# [8] = peptide modifications: H3K14me1 H3K18me3, binder concentration: 1:10,000 dilution
# [9] = peptide modifications: H3K14me2, binder concentration: 1:2,000 dilution
# [10] = peptide modifications: H3K14me2, binder concentration: 1:10,000 dilution
# [11] = peptide modifications: H3K14me1 H3R17me1, binder concentration: 1:2,000 dilution
# [12] = peptide modifications: H3K14me1 H3R17me1, binder concentration: 1:10,000 dilution
# [13] = peptide modifications: H3K14ac H3R17me1, binder concentration: 1:2,000 dilution
# [14] = peptide modifications: H3K14ac H3R17me1, binder concentration: 1:10,000 dilution
# [15] = peptide modifications: H3K14me2 H3K18ac, binder concentration: 1:2,000 dilution
# [16] = peptide modifications: H3K14me2 H3K18ac, binder concentration: 1:10,000 dilution
# [17] = peptide modifications: H3K14me1 H3K18me1, binder concentration: 1:2,000 dilution
# [18] = peptide modifications: H3K14me1 H3K18me1, binder concentration: 1:10,000 dilution
# [19] = peptide modifications: H3K14ac H3K18me1, binder concentration: 1:2,000 dilution
# [20] = peptide modifications: H3K14ac H3K18me1, binder concentration: 1:10,000 dilution
# [21] = peptide modifications: H3K14me2 H3K18me1, binder concentration: 1:2,000 dilution
# [22] = peptide modifications: H3K14me2 H3K18me1, binder concentration: 1:10,000 dilution
# [23] = peptide modifications: H3K14ac H3K18me2, binder concentration: 1:2,000 dilution
# [24] = peptide modifications: H3K14ac H3K18me2, binder concentration: 1:10,000 dilution
binder,measurement,setting,value
TGGKAPRKQLATK [H3 11-23 T G G Kme A P R Kac Q L A T K],peptide microarray binding signal,"[1]; peptide modifications: H3K14me1 H3K18ac, binder concentration: 50 nM",0.00715 ± 0.00026
same,peptide microarray binding signal,"[1]; peptide modifications: H3K14me1 H3K18ac, binder concentration: 500 nM",0.014 ± 0.00051
same,peptide microarray binding signal,"[2]; peptide modifications: H3K14me1 H3K18ac, binder concentration: 10 nM",0.014 ± 0.0016
same,peptide microarray binding signal,"[2]; peptide modifications: H3K14me1 H3K18ac, binder concentration: 100 nM",0.0363 ± 0.0088
same,peptide microarray binding signal,[3]; [5],0.007 ± 0.001
same,peptide microarray binding signal,[3]; [6],0.00331 ± 0.0003
same,peptide microarray binding signal,[4]; [5],0.00159 ± 1.9e-05
same,peptide microarray binding signal,[4]; [6],0.00127 ± 3.4e-05
TGGKAPRKQLATK [H3 11-23 T G G Kme A P R Kme3 Q L A T K],peptide microarray binding signal,"[1]; peptide modifications: H3K14me1 H3K18me3, binder concentration: 50 nM",0.00705 ± 0.00051
same,peptide microarray binding signal,"[1]; peptide modifications: H3K14me1 H3K18me3, binder concentration: 500 nM",0.0115 ± 0.00073
same,peptide microarray binding signal,"[2]; peptide modifications: H3K14me1 H3K18me3, binder concentration: 10 nM",0.0113 ± 0.00048
same,peptide microarray binding signal,"[2]; peptide modifications: H3K14me1 H3K18me3, binder concentration: 100 nM",0.0191 ± 0.00089
same,peptide microarray binding signal,[3]; [7],0.389 ± 0.079
same,peptide microarray binding signal,[3]; [8],0.473 ± 0.23
same,peptide microarray binding signal,[4]; [7],0.0513 ± 0.004
same,peptide microarray binding signal,[4]; [8],0.0139 ± 0.0023
TGGKAPRKQLATK [H3 11-23 T G G Kme2 A P R K Q L A T K],peptide microarray binding signal,"[1]; peptide modifications: H3K14me2, binder concentration: 50 nM",0.00614 ± 7.5e-05
same,peptide microarray binding signal,"[1]; peptide modifications: H3K14me2, binder concentration: 500 nM",0.0148 ± 0.0014
same,peptide microarray binding signal,"[2]; peptide modifications: H3K14me2, binder concentration: 10 nM",0.00806 ± 0.00059
same,peptide microarray binding signal,"[2]; peptide modifications: H3K14me2, binder concentration: 100 nM",0.00928 ± 0.002
same,peptide microarray binding signal,[3]; [9],0.00381 ± 0.00026
same,peptide microarray binding signal,[3]; [10],0.00331 ± 0.00013
same,peptide microarray binding signal,[4]; [9],0.00619 ± 0.00091
same,peptide microarray binding signal,[4]; [10],0.00548 ± 0.0005
TGGKAPRKQLATK [H3 11-23 T G G Kme A P Rme K Q L A T K],peptide microarray binding signal,"[1]; peptide modifications: H3K14me1 H3R17me1, binder concentration: 50 nM",0.0069 ± 0.00032
same,peptide microarray binding signal,"[1]; peptide modifications: H3K14me1 H3R17me1, binder concentration: 500 nM",0.0148 ± 0.001
same,peptide microarray binding signal,"[2]; peptide modifications: H3K14me1 H3R17me1, binder concentration: 10 nM",0.00674 ± 0.00033
same,peptide microarray binding signal,"[2]; peptide modifications: H3K14me1 H3R17me1, binder concentration: 100 nM",0.0121 ± 0.00053
same,peptide microarray binding signal,[3]; [11],0.00587 ± 0.0018
same,peptide microarray binding signal,[3]; [12],0.0114 ± 0.0068
same,peptide microarray binding signal,[4]; [11],0.0084 ± 0.0022
same,peptide microarray binding signal,[4]; [12],0.00427 ± 0.0008
TGGKAPRKQLATK [H3 11-23 T G G Kac A P Rme K Q L A T K],peptide microarray binding signal,"[1]; peptide modifications: H3K14ac H3R17me1, binder concentration: 50 nM",0.0113 ± 0.0011
same,peptide microarray binding signal,"[1]; peptide modifications: H3K14ac H3R17me1, binder concentration: 500 nM",0.0152 ± 0.00047
same,peptide microarray binding signal,"[2]; peptide modifications: H3K14ac H3R17me1, binder concentration: 10 nM",0.0182 ± 0.0058
same,peptide microarray binding signal,"[2]; peptide modifications: H3K14ac H3R17me1, binder concentration: 100 nM",0.0339 ± 0.014
same,peptide microarray binding signal,[3]; [13],0.00517 ± 0.00077
same,peptide microarray binding signal,[3]; [14],0.00719 ± 0.0015
same,peptide microarray binding signal,[4]; [13],0.00569 ± 0.00047
same,peptide microarray binding signal,[4]; [14],0.00404 ± 0.00028
TGGKAPRKQLATK [H3 11-23 T G G Kme2 A P R Kac Q L A T K],peptide microarray binding signal,"[1]; peptide modifications: H3K14me2 H3K18ac, binder concentration: 50 nM",0.00868 ± 0.00034
same,peptide microarray binding signal,"[1]; peptide modifications: H3K14me2 H3K18ac, binder concentration: 500 nM",0.0165 ± 0.0015
same,peptide microarray binding signal,"[2]; peptide modifications: H3K14me2 H3K18ac, binder concentration: 10 nM",0.0173 ± 0.003
same,peptide microarray binding signal,"[2]; peptide modifications: H3K14me2 H3K18ac, binder concentration: 100 nM",0.0242 ± 0.0017
same,peptide microarray binding signal,[3]; [15],0.0129 ± 0.0016
same,peptide microarray binding signal,[3]; [16],0.0111 ± 0.00098
same,peptide microarray binding signal,[4]; [15],0.00806 ± 0.00086
same,peptide microarray binding signal,[4]; [16],0.00496 ± 0.00013
TGGKAPRKQLATK [H3 11-23 T G G Kme A P R Kme Q L A T K],peptide microarray binding signal,"[1]; peptide modifications: H3K14me1 H3K18me1, binder concentration: 50 nM",0.00561 ± 0.00015
same,peptide microarray binding signal,"[1]; peptide modifications: H3K14me1 H3K18me1, binder concentration: 500 nM",0.00886 ± 0.00086
same,peptide microarray binding signal,"[2]; peptide modifications: H3K14me1 H3K18me1, binder concentration: 10 nM",0.0118 ± 0.0022
same,peptide microarray binding signal,"[2]; peptide modifications: H3K14me1 H3K18me1, binder concentration: 100 nM",0.0213 ± 0.0055
same,peptide microarray binding signal,[3]; [17],0.00619 ± 0.0022
same,peptide microarray binding signal,[3]; [18],0.00611 ± 0.00051
same,peptide microarray binding signal,[4]; [17],0.00311 ± 0.00053
same,peptide microarray binding signal,[4]; [18],0.00213 ± 5.2e-05
TGGKAPRKQLATK [H3 11-23 T G G Kac A P R Kme Q L A T K],peptide microarray binding signal,"[1]; peptide modifications: H3K14ac H3K18me1, binder concentration: 50 nM",0.00759 ± 8.2e-05
same,peptide microarray binding signal,"[1]; peptide modifications: H3K14ac H3K18me1, binder concentration: 500 nM",0.012 ± 0.00073
same,peptide microarray binding signal,"[2]; peptide modifications: H3K14ac H3K18me1, binder concentration: 10 nM",0.0187 ± 0.0021
same,peptide microarray binding signal,"[2]; peptide modifications: H3K14ac H3K18me1, binder concentration: 100 nM",0.0405 ± 0.011
same,peptide microarray binding signal,[3]; [19],0.0114 ± 0.0027
same,peptide microarray binding signal,[3]; [20],0.00725 ± 0.00036
same,peptide microarray binding signal,[4]; [19],0.00275 ± 0.00016
same,peptide microarray binding signal,[4]; [20],0.00219 ± 0.0001
TGGKAPRKQLATK [H3 11-23 T G G Kme2 A P R Kme Q L A T K],peptide microarray binding signal,"[1]; peptide modifications: H3K14me2 H3K18me1, binder concentration: 50 nM",0.00752 ± 0.0013
same,peptide microarray binding signal,"[1]; peptide modifications: H3K14me2 H3K18me1, binder concentration: 500 nM",0.0129 ± 0.00084
same,peptide microarray binding signal,"[2]; peptide modifications: H3K14me2 H3K18me1, binder concentration: 10 nM",0.013 ± 0.0021
same,peptide microarray binding signal,"[2]; peptide modifications: H3K14me2 H3K18me1, binder concentration: 100 nM",0.0405 ± 0.012
same,peptide microarray binding signal,[3]; [21],0.0136 ± 0.0009
same,peptide microarray binding signal,[3]; [22],0.00964 ± 0.0012
same,peptide microarray binding signal,[4]; [21],0.00565 ± 0.00074
same,peptide microarray binding signal,[4]; [22],0.0045 ± 0.00053
TGGKAPRKQLATK [H3 11-23 T G G Kac A P R Kme2 Q L A T K],peptide microarray binding signal,"[1]; peptide modifications: H3K14ac H3K18me2, binder concentration: 50 nM",0.00727 ± 0.00061
same,peptide microarray binding signal,"[1]; peptide modifications: H3K14ac H3K18me2, binder concentration: 500 nM",0.0126 ± 0.00024
same,peptide microarray binding signal,"[2]; peptide modifications: H3K14ac H3K18me2, binder concentration: 10 nM",0.0171 ± 0.0046
same,peptide microarray binding signal,"[2]; peptide modifications: H3K14ac H3K18me2, binder concentration: 100 nM",0.031 ± 0.014
same,peptide microarray binding signal,[3]; [23],0.0176 ± 0.0051
same,peptide microarray binding signal,[3]; [24],0.0145 ± 0.0016
same,peptide microarray binding signal,[4]; [23],0.00399 ± 0.00012
same,peptide microarray binding signal,[4]; [24],0.00346 ± 0.0001
